Experimental data reported in PubChem BioAssay (NCATS).
Records with an inconclusive call do not appear. Values without a mark were called inactive. Active and inactive are the calls of the source. Calls come from the whole dose curve; as a rule, active = well fitted activation curve with a large enough effect; inconclusive = small, poorly fitted or top-dose-only effect; inactive = flat fitted curve, though single readings scatter. Square brackets hold non-standard residues; d marks the D form. Peptide text beside a SMILES is read from it. ξ: configuration not given here. ξL = CC(C)CC(N)C(=O)O

assay: qHTS for H2AX Agonists against the NCATS CANVASS Library (AID 1347378); details: CHO-K1 H2AX phosphorylation, HTRF TR-FRET, 3 h; series mostly up to 76.9 µM; activation: at the top concentration; for activation: 0% is about no effect
Description: Natural products and their derivatives continue to be wellsprings of nascent therapeutic potential. However, many laboratories have limited resources for biological evaluation, leaving their previously isolated or synthesized compounds largely or completely untested. To address this issue, the Canvass library of natural products was assembled (https://tripod.nih.gov/canvass), in collaboration with academic and industry researchers, for quantitative high-throughput screening (qHTS) across a diverse set of cell-based and biochemical assays. The pure (>85% purity by liquid chromatography/mass spectrometry [LC/MS]) Canvass library of 346 natural products were submitted by 45 academic laboratories and companies around the world. We collected pure natural products to circumvent deconvolution and structure elucidation due to time and resource limitations. The library was formatted into 1536-well plates and evaluated in 50 qHTS (in an 11-pnt concentration series) bioassays with broad scope of disease-relevant mechanisms. The resulting data set from 50 different assays was then systematically analyzed to identify overall trends and specific natural products with interesting biological activities. Reported herein are the results of each individual qHTS and their corresponding assay protocol. This assay determines the levels of phospho-H2AX in cell lysates of Chinese hamster ovary CHO cells. It is based on time resolved fluorescence resonance energy transfer (TR-FRET). Two anti-H2AX antibodies are labeled with europium cryptate and d2, respectively. The increase of FRET levels is proportional to the concentration of phosphorylated H2AX. The results were expressed as the ratio of 665/615 nm emissions. National Center for Advancing Translational Sciences (NCATS), Rockville, MD National Institute of Health (NIH), Bethesda, Maryland
H2AX assay protocol: The CHO-K1 cells suspended in culture medium containing 10% FBS were dispensed at 1000 cells/ 3 ul/well in 1536-well white wall/solid bottom plates (Greiner Bio-One North America, NC) using a Multidrop Combi (Thermo Fisher Scientific Inc., Waltham, MA). After the assay plates were incubated at 37C overnight, 23 nl of compounds at 15 concentrations (from 5-48 columns) or positive control (from 1 to 4 columns) were transferred to the assay plates using a Pintool station (Wako, San Diego, CA) into each well resulting in a final DMSO concentration of 0.76%. After 3hr incubation at 37C, 1 uL/well Supplemented Lysis buffer (diluted 100 fold blocking reagent in lysis buffer) (HTRF Phospho-H2A.X (S139) Assay kit from Cisbio US Inc., Bedford, MA) was added using a Flying Reagent Dispenser (FRD) (Aurora Discovery, CA). After 10sec spin at 1000 rpm in a plate centrifuge, the assay plates were incubated at room temperature for 30 min. Then followed by the addition of 1 uL/well detection buffer (containing a mixture of two antibodies, one labeled with cryptate, Anti pH2AX (S139)-K and another labeled with d2, Anti H2AX-d2) using FRD. After incubation at room temperature for 24 hr, the time resolved fluorescence at excitation 320 nm and emissions at 665 nm and 620 nm was measured using an Envision plate reader (PerkinElmer, Waltham, MA).
Potency is the fitted concentration of half-maximal effect.

**Q.** For `CN1CC[C@]2(c3cccc4c3N[C@H]3N(C)CC[C@@]43[C@]34CCN(C)[C@H]3Nc3ccccc34)c3ccccc3N[C@H]12`, which “activation” value is on record?
**A.** 9.45%

**Q.** Which “activation” value does the source give for `C/C(=C\[C@H](C)C(=O)C[C@H](O)CC1CC(=O)NC(=O)C1)[C@@H]1OC(=O)CCCC/C=C/C[C@@H](O)[C@@H]1C` here?
**A.** 14.3%

**Q.** Which “activation” value does the source give for `Oc1ccc(C2Oc3cc(O)c4c(c3[C@@H]2c2cc(O)cc(O)c2)[C@H]2C(c3ccc(O)cc3)c3c(O)cc5c(c3[C@H]2C4c2ccc(O)cc2)[C@H](c2cc(O)cc(O)c2)C(c2ccc(O)cc2)O5)cc1` (stereo not given in full) here?
**A.** 1.8%

**Q.** Which “activation” value does the source give for `CC(C)=CCC/C(C)=C/Cc1cc([C@@H]2CC(=O)c3c(cc(O)c(CC=C(C)C)c3O)O2)ccc1O` here?
**A.** -3.69%

**Q.** For `C/C(=C\[C@H](C)C(=O)C[C@H](O)CC1CC(=O)NC(=O)C1)[C@@H]1OC(=O)CCCC/C=C/[C@@H](O)C[C@@H]1C`, which “activation” value is on record?
**A.** 12.5%

**Q.** For `C=C(Cl)[C@](Cl)(CBr)CC[C@@H](Br)C(C)(C)Cl`, which Potency is on record?
**A.** 4.86 µM (active)

**Q.** For `C/C1=C/[C@@H](C)[C@H](O)[C@@H](O)/C=C/CC/C=C/C(=O)O[C@@H]1[C@H](C)C(=O)/C=C/CC1CC(=O)NC(=O)C1`, which “activation” value is on record?
**A.** -4.08%

**Q.** Which “activation” value does the source give for `C/C(=C\CC[C@@H](C)[C@H]1CC[C@]2(C)C3=CCC4C(C)(C)[C@@H](O)C[C@@H](O)[C@]4(C)C3[C@H](O)C[C@@]12C)CO` (stereo not given in full) here?
**A.** 3.25%

**Q.** With `C=C1CC[C@@H](O[C@H]2C[C@@](O)([C@H](C)NC(=O)c3[nH]c(C)c(Cl)c3Cl)[C@H](O)[C@@H](C)O2)[C@@H]2C=C[C@H](C)C(/C(O)=C3/C(=O)[C@H](C(C)C)N([C@@H]4O[C@H](C)[C@H](OC(N)=O)[C@H](OC(C)=O)[C@@H]4OC)C3=O)[C@@H]12` (stereo not given in full) as the molecule, how does the “activation” value read?
**A.** -2.71%

**Q.** With `COc1ccc(-c2oc3cc(OC)cc(OC)c3c(=O)c2O)cc1` as the molecule, how does the “activation” value read?
**A.** 0.844%

**Q.** For `C/C1=C/[C@@H](C)[C@H](O)C/C=C/CC/C=C/C(=O)O[C@@H]1[C@H](C)C(=O)CCCC1CC(=O)NC(=O)C1`, which “activation” value is on record?
**A.** 20.6%

**Q.** With `C/C=C(/C)c1c(Cl)c(OC)c(C)c2c1Oc1c(Cl)c(O)c(Cl)c(C)c1C(=O)O2` as the molecule, how does the “activation” value read?
**A.** 3.85%

**Q.** Which “activation” value does the source give for `C=C(C)CC[C@H](Cc1c(O)cc(O)c2c1O[C@H](c1ccc(O)cc1)CC2=O)C(=C)C` here?
**A.** 1.32%

**Q.** Which “activation” value does the source give for `CO[C@@H](C[C@@H](C)[C@@H](O)/C=C/C=C/CNC(=O)C(C)(C)[C@H](O)\C(C)=C/C=C\C=C\Cc1cnco1)[C@]1(O)[C@@H](C)C(=O)N(C)[C@@]12COC2=O` here?
**A.** -2.06%

**Q.** Which “activation” value does the source give for `COc1cc2oc3ccccc3c(=O)c2cc1OC` here?
**A.** -3.51% [at 153 µM]

**Q.** For `COc1cc([C@@H]2c3cc4c(cc3C[C@@]3(O[C@@H]5O[C@H](CO)[C@@H](O)[C@H](O)[C@H]5O)COC(=O)[C@H]23)OCO4)cc(OC)c1OC`, which “activation” value is on record?
**A.** -5.4%

**Q.** With `O[C@H]1c2ccccc2-c2c3c(cc4c2[C@@H]1NCC4)OCO3` as the molecule, how does the “activation” value read?
**A.** -3.02%

**Q.** With `C[C@H]1C=C[C@H]2CCCC[C@@H]2[C@H]1C(=O)[C@H]1CC2=C(C(=O)O)CCN2C1=O` as the molecule, how does the “activation” value read?
**A.** 4.81%

**Q.** For `CC(C)C[C@@H]1c2c(O)c(C=O)c(O)c(C=O)c2O[C@]2(C)C=C[C@@H](C(C)C)C[C@H]12`, which “activation” value is on record?
**A.** -2.18%

**Q.** With `CC[C@@H](c1cc(OC)c(OC)cc1OC)[C@H](C)[C@@H](/C(C)=C/c1cc(OC)c(OC)cc1OC)c1cc(OC)c(OC)cc1OC` as the molecule, how does the Potency read?
**A.** inactive

**Q.** With `C/C(=C\[C@@H](C)CC/C=C/CC/C=C/C(=O)O)[C@H](O)[C@H](C)C(=O)CCCC1CC(=O)NC(=O)C1` as the molecule, how does the “activation” value read?
**A.** -1.94%

**Q.** With `COc1ccc([C@@H]2CC(=O)c3c(cc(O)c(C/C=C(\C)CCC=C(C)C)c3O)O2)cc1` as the molecule, how does the activation read?
**A.** 3.21% [at 15.3 µM]

**Q.** With `C=C1C[C@H]2O[C@@H]3[C@@H]4[C@H](CC[C@@](C)(O)[C@@H]42)[C@H](C)COC3(C)[C@@H](OC(=O)CCCCCCC)C[C@H]1O` (stereo not given in full) as the molecule, how does the “activation” value read?
**A.** 4.38%

**Q.** Which “activation” value does the source give for `C/C1=C/[C@@H](C)[C@H](O)[C@@H](O)/C=C/CC/C=C/C(=O)O[C@@H]1[C@H](C)C(=O)CCCC1CC(=O)NC(=O)C1` here?
**A.** -7.69%

**Q.** Which “activation” value does the source give for `CC(C)=CCC[C@]1(C)[C@H]2CC(=O)[C@@]3(CO3)[C@@H]1C2` here?
**A.** -4.8%

**Q.** With `O=C1CCC(=O)N(O)CCCCCNC(=O)CCC(=O)N(O)CCCCCNC(=O)CCC(=O)N(O)CCCCCN1` as the molecule, how does the “activation” value read?
**A.** 6.33%

**Q.** For `CC(CCC[C@]1(C)C(=O)C=C[C@@]23C[C@]4(C)O[C@@H](C[C@@H]4[C@H]2O)C31)C(=O)O` (stereo not given in full), which “activation” value is on record?
**A.** 0.732%

**Q.** Which “activation” value does the source give for `COc1cc(/C=C/C(=O)OC[C@@H](Cc2ccc(O)c(OC)c2)[C@@H](COC(=O)/C=C/c2ccc(O)c(OC)c2)Cc2ccc(O)c(OC)c2)ccc1O` here?
**A.** 29.1%

**Q.** For `C=C[C@@](C)(O)CC[C@@H]1[C@@]2(C)CCCC(C)(C)[C@@H]2CC[C@@]1(C)O`, which “activation” value is on record?
**A.** -3.66%

**Q.** For `C=C1CC[C@@H](Br)C(C)(C)[C@]12CC=C(C)C(=O)C2`, which “activation” value is on record?
**A.** -4.92%

**Q.** For `O=C1CC2OCC=C3CN4C5CC3C2[C@@H]2N1c1ccccc1[C@]52C[C@@H]4C1=C[C@H]2C3CC4N(CC[C@@]45c4ccccc4N(C1=O)[C@@H]25)C/C3=C/CO` (stereo not given in full), which “activation” value is on record?
**A.** 1.53%

**Q.** Which “activation” value does the source give for `O=C1OC(CCO)c2cccc(O)c21` (stereo not given) here?
**A.** 3.14%

**Q.** For `COC(=O)[C@@]12Oc3cccc(O)c3C(O)=C1C(=O)C[C@H](C)[C@H]2O`, which “activation” value is on record?
**A.** -3.52% [at 153 µM]

**Q.** For `CO/C=C/C(=O)c1cc2cnc3c(N)cc(=NC(=O)C(C)C)c([nH]1)c23`, which “activation” value is on record?
**A.** -13.1%

**Q.** Which “activation” value does the source give for `CC1=C2CC[C@]3(C)[C@H](CC=C4[C@@H]5CC(C)(C)CC[C@@H]5C(=O)[C@H](O)[C@]43C)[C@@]2(C)C=C(O)C1=O` here?
**A.** -9.77%

**Q.** With `CC[C@@H](C)[C@H]1NC(=O)C(CC(C)C)NC(=O)[C@@H](CC(C)C)NC(=O)[C@H](Cc2c[nH]c3ccccc23)NC(=O)CNC(=O)[C@@H](CC(N)=O)NC1=O` (stereo partly drawn) (cyclo(GW[dL][ξL][dI][dN])) as the molecule, how does the “activation” value read?
**A.** -14%

**Q.** For `CO[C@@H]1[C@H](O)[C@@H](C)O[C@@H](OC[C@@H]2C(C)OC(=O)/C=C/[C@H](C)C(O[C@@H]3O[C@H](C)CC4(OC(=O)O[C@@H]4C)C3O)[C@@H](C)CC(C)C(=O)/C=C/[C@H]3OC23)[C@@H]1OC` (stereo not given in full), which “activation” value is on record?
**A.** 8.84%

**Q.** Which “activation” value does the source give for `COc1ccc2[nH]c3c(c2c1)CCN1C[C@H]2C[C@@H](OC(=O)c4cc(OC)c(OC)c(OC)c4)[C@H](OC)[C@@H](OC)[C@H]2C[C@H]31` here?
**A.** 6.64%

**Q.** For `O=c1cc(-c2ccc(O)c(O)c2)oc2cc(O[C@@H]3O[C@H](CO)[C@@H](O)[C@H](O)[C@H]3O)cc(O)c12`, which “activation” value is on record?
**A.** 12%

**Q.** Which “activation” value does the source give for `CN1C(=O)C(=O)N2C(=C[C@]3(c4c[nH]c5ccccc45)c4ccccc4N[C@H]23)C1=O` here?
**A.** -1.49%
